Measurements from PubChem BioAssay (NCI).
This is part of a sample that, as a whole, favours compounds with a hit. Of some 83,000 tested, about 20% had one in any assay.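 Growth was measured after 48 h exposure to one concentration of compound in 96-well plates. Values under 10 count as active.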 Unmarked numbers belong to inactive results. Activity calls are given as the source filed them.

Experiments:
Assay in all cases: NCI-60 one-dose screen, 48 h (100 = growth as untreated, 0 = no growth, -100 = all killed)
Details in all cases: 10 µM unless noted
[1] = system: T-47D breast
[2] = system: BT-549 breast
[3] = system: MDA-MB-435 melanoma
[4] = system: SW-620 colon
[5] = system: MCF7 breast
[6] = system: HCT-116 colon
[7] = system: HCC-2998 colon
[8] = system: KM12 colon

SMILES: N#Cc1ccc(NC(=O)c2sc3nc4c(cc3c2N)C(=O)CCC4)cc1
- growth [1]: 95.9%
- growth [2]: 108%
- growth [3]: 97.4%
- growth [4]: 98.1%
- growth [5]: 97.4%
- growth [6]: 108%
- growth [7]: 99.2%
- growth [8]: 101%

SMILES: COc1cc2oc(-c3ccc(O)cc3)cc(=O)c2c(O)c1-c1c(OC)cc(O)c2c(=O)cc(-c3ccc(O)cc3)oc12
- growth [1]: 82.8%
- growth [2]: 46.7%
- growth [3]: 1.08% (active)
- growth [4]: 25.2%
- growth [5]: 38%
- growth [6]: 20.5%
- growth [7]: 72.5%
- growth [8]: 43.4%

SMILES: CCOC(=O)c1cn2ncnc(Oc3ccc(NC(=O)NCCN4CCOCC4)c(Cl)c3)c2c1C
- growth [1]: 80.6%
- growth [2]: 96.5%
- growth [3]: 97.3%
- growth [4]: 94.1%
- growth [5]: 88.5%
- growth [6]: 94.7%
- growth [7]: 110%
- growth [8]: 103%

SMILES: COc1ccc(S(=O)(=O)n2cc(C3OC(c4cc(OC)c(OC)c(OC)c4)=NN3C(C)=O)c3ccccc32)cc1OC (centres undefined)
- growth [1]: 54.7%
- growth [2]: 51.8%
- growth [3]: 95.4%
- growth [4]: 97.9%
- growth [5]: 88%
- growth [6]: 67.7%
- growth [7]: 105%
- growth [8]: 137%

SMILES: Cc1nc2ccccc2c(/C=C/c2ccc(Cl)cc2)c1C(=O)/C=C/c1ccc(C(F)(F)F)cc1
- growth [1]: -18.2% (active)
- growth [2]: -51.7% (active)
- growth [3]: -95.4% (active)
- growth [4]: -57.5% (active)
- growth [5]: -29.6% (active)
- growth [6]: -53.6% (active)
- growth [7]: -81.3% (active)
- growth [8]: -74.1% (active)

SMILES: CCN(CC)CCNC(=O)c1cn2ncnc(Oc3ccc(NC(=O)Nc4ccc(Cl)c(C(F)(F)F)c4)cc3)c2c1C
- growth [1]: -64.3% (active)
- growth [2]: -32.5% (active)
- growth [3]: -81.4% (active)
- growth [4]: -85.6% (active)
- growth [5]: -84.4% (active)
- growth [6]: -95.3% (active)
- growth [7]: -95.8% (active)
- growth [8]: -80.4% (active)

SMILES: CCOC(=O)/C=C1\S/C(=N\Nc2ccc([N+](=O)[O-])cc2[N+](=O)[O-])N(Cc2ccccc2)C1=O
- growth [1]: 56%
- growth [2]: 109%
- growth [3]: 98.2%
- growth [4]: 70.9%
- growth [5]: 72.8%
- growth [6]: 75.3%
- growth [7]: 93%
- growth [8]: 97.5%

SMILES: CN(C)c1ccc2nc3ccc(=[N+](C)C)c([N+](=O)[O-])c-3sc2c1
- growth [1]: 10.3%
- growth [2]: 40.5%
- growth [3]: 41.9%
- growth [4]: 24.4%
- growth [5]: 7.94% (active)
- growth [6]: 20.7%
- growth [7]: 42.7%
- growth [8]: 34.6%

SMILES: Cc1ccccc1C(=O)NN
- growth [1]: 102%
- growth [2]: 106%
- growth [3]: 111%
- growth [4]: 113%
- growth [5]: 102%
- growth [6]: 108%
- growth [7]: 95.4%
- growth [8]: 112%

SMILES: NC1CCN(c2nc(Nc3cccc(C(F)(F)F)c3)c3c(=O)[nH]ccc3n2)CC1
- growth [1]: -73.2% (active)
- growth [2]: -91.8% (active)
- growth [3]: -74.2% (active)
- growth [4]: -76.8% (active)
- growth [5]: -85.8% (active)
- growth [6]: -99.5% (active)
- growth [7]: -85.8% (active)
- growth [8]: -67.1% (active)

SMILES: CN1CCN(Cc2ccc(NC(=O)c3cncc(C#Cc4cnccc4C#N)c3)cc2C(F)(F)F)CC1
- growth [1]: 93.5%
- growth [2]: 76.5%
- growth [3]: 42%
- growth [4]: 50.7%
- growth [5]: 42.5%
- growth [6]: 24%
- growth [7]: 50.8%
- growth [8]: 22.3%

SMILES: Cc1ccc(S(=O)(=O)Oc2ccc(NC(=O)c3ccc(Cl)cc3)cc2)cc1
- growth [1]: 98.1%
- growth [2]: 90.8%
- growth [3]: 105%
- growth [4]: 103%
- growth [5]: 91.8%
- growth [6]: 81%
- growth [7]: 104%
- growth [8]: 103%

SMILES: O=C1NC(=O)C(c2ccccc2)(c2ccccc2)N1Cc1cn(-c2c3ccccc3nc3ccccc23)nn1
- growth [1]: 63.6%
- growth [2]: 81.5%
- growth [3]: 94.4%
- growth [4]: 85.6%
- growth [5]: 73.9%
- growth [6]: 68.1%
- growth [7]: 104%
- growth [8]: 91.2%

SMILES: CCCCCCN1C(=O)/C(=c2\sc3n(c2=O)C2C(NN=3)N(CC)C(=O)N2CC)c2ccccc21 (centres undefined)
- growth [1]: 16.2%
- growth [2]: 41.3%
- growth [3]: -49.2% (active)
- growth [4]: -38.3% (active)
- growth [5]: -10.4% (active)
- growth [6]: -37.3% (active)
- growth [7]: 83.5%
- growth [8]: 16.6%

SMILES: Cc1nc2ccccc2n1CC1C(=O)NC(=O)NC1=O
- growth [1]: 107%
- growth [2]: 121%
- growth [3]: 101%
- growth [4]: 108%
- growth [5]: 100%
- growth [6]: 104%
- growth [7]: 127%
- growth [8]: 103%

SMILES: O=C(COc1ccc(/C=C2\Cc3ccc(Cl)cc3C2=O)cc1)Nc1nc2ccccc2s1
- growth [1]: 101%
- growth [2]: 124%
- growth [3]: 113%
- growth [4]: 112%
- growth [5]: 103%
- growth [6]: 102%
- growth [7]: 115%
- growth [8]: 117%

SMILES: COc1ccc2c(c1)C(C)Cc1c(ncnc1-n1c(C)nc3ccccc31)N2C (centres undefined)
- growth [1]: 36.6%
- growth [2]: 51.7%
- growth [3]: -30.7% (active)
- growth [4]: 12%
- growth [5]: 15.4%
- growth [6]: 36.3%
- growth [7]: 41.3%
- growth [8]: 28.7%

SMILES: N#Cc1c(-c2ccccc2)nc(SCC(=O)Nc2nc(-c3ccc(Cl)cc3)cs2)[nH]c1=O
- growth [1]: 81.8%
- growth [2]: 93.6%
- growth [3]: 99.6%
- growth [4]: 113%
- growth [5]: 91.7%
- growth [6]: 81.8%
- growth [7]: 81.5%
- growth [8]: 103%

SMILES: CCOC(=O)c1cnn2c3ccccc3n(S(=O)(=O)c3ccc(OC)cc3)c12
- growth [1]: 71.8%
- growth [2]: 17.5%
- growth [3]: 2.91% (active)
- growth [4]: 25.9%
- growth [5]: 18.5%
- growth [6]: 14.4%
- growth [7]: 16.9%
- growth [8]: 25.9%

SMILES: COc1cc(C2CC(c3ccc(SC)cc3)=NN2C(C)=O)cc(OC)c1OC (centres undefined)
- growth [1]: 72.1%
- growth [2]: 36.4%
- growth [3]: -28.5% (active)
- growth [4]: 38.5%
- growth [5]: 41.9%
- growth [6]: 41.5%
- growth [7]: 61%
- growth [8]: 39.4%

SMILES: CCc1ccccc1-n1c(N)c(C#N)c(-c2ccc(Cl)cc2)c(C#N)c1=O
- growth [1]: 101%
- growth [2]: 173%
- growth [3]: 119%
- growth [4]: 102%
- growth [5]: 103%
- growth [6]: 103%
- growth [7]: 107%
- growth [8]: 95.8%

SMILES: CN(C)CC#Cc1ccc2ncc(C#N)c(Nc3ccc(F)c(Cl)c3)c2c1
- growth [1]: 44%
- growth [2]: 51.1%
- growth [3]: 65.3%
- growth [4]: 57.3%
- growth [5]: 79.4%
- growth [6]: 40.7%
- growth [7]: 60.3%
- growth [8]: 79.7%

SMILES: Cc1c(C(=O)/C=C/Nc2c(Cl)cc(S(N)(=O)=O)cc2Cl)sc2nc3ccccc3n12
- growth [1]: 97.8%
- growth [2]: 102%
- growth [3]: 103%
- growth [4]: 101%
- growth [5]: 102%
- growth [6]: 105%
- growth [7]: 124%
- growth [8]: 101%

SMILES: O=C(CCCCCCSc1nc(-c2ccccc2)cc(-c2ccccc2)n1)NO
- growth [1]: -11.1% (active)
- growth [2]: 30.9%
- growth [3]: 17.3%
- growth [4]: 8.47% (active)
- growth [5]: 16.1%
- growth [6]: 11.6%
- growth [7]: 63.4%
- growth [8]: 50.7%

SMILES: NC1=C(c2nn[nH]n2)C(c2ccccc2Cl)c2ccc3ccccc3c2O1 (centres undefined)
- growth [1]: 69.3%
- growth [2]: 93.1%
- growth [3]: -10.3% (active)
- growth [4]: 48.8%
- growth [5]: 41.3%
- growth [6]: 63.1%
- growth [7]: 98.6%
- growth [8]: 60.4%

SMILES: COc1ccc(C(=O)C(C)C)c2ccccc12
- growth [1]: 92.2%
- growth [2]: 113%
- growth [3]: 97.9%
- growth [4]: 95.2%
- growth [5]: 107%
- growth [6]: 101%
- growth [7]: 107%
- growth [8]: 101%

SMILES: O=c1ccc(N=Nc2ccc([N+](=O)[O-])cc2)ccc1O
- growth [1]: 16.8%
- growth [2]: 97.3%
- growth [3]: 21.8%
- growth [4]: 15.4%
- growth [5]: 7.16% (active)
- growth [6]: 32.3%
- growth [7]: 22.3%
- growth [8]: 16.7%

SMILES: COc1ccc(-c2nnc(COc3ccc(Cl)cc3Cl)o2)cc1OC
- growth [1]: -10.5% (active)
- growth [2]: 80.1%
- growth [3]: 48.4%
- growth [4]: 40.6%
- growth [5]: 32.9%
- growth [6]: 34.3%
- growth [7]: 95%
- growth [8]: 58.9%
